Laboratory results: article PMC7862700, “An all-to-all approach to the identification of sequence-specific readers for epigenetic DNA modifications on cytosine”

Legend:
Assay in all cases: DAPPL (digital affinity profiling via proximity ligation, sequencing); 10 mM Tris-HCl pH 7.5, 50 mM NaCl, 1 mM DTT, 4% glycerol, room temperature, 30 min; GST-TFs on glutathione beads, 16-mer random dsDNA library, 0.1% formaldehyde crosslink after washing; high values mean tight binding
FEV = target: T1, FEV (Homo sapiens, UniProt Q99581 1-238); details: protein: recombinant; tags: N-terminal GST; dsDNA, one strand shown
T1 sequence: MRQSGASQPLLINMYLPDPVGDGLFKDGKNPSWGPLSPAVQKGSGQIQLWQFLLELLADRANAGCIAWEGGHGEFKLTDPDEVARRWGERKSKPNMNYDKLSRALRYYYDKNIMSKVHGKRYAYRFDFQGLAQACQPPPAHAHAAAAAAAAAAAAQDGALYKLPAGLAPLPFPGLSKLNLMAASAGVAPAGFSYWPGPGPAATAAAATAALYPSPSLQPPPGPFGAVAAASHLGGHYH
Summary of the method: (§1)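 Sequencing on an Illumina NextSeq500 followed washing, crosslinking with 0.1% formaldehyde, proximity ligation (BsaI/T4 ligase, 1 h, 37 °C) and PCR amplification of pools that had been incubated for 30 min at room temperature with 200 nmole of a random double-stranded 16-mer DNA library in Tris/NaCl/DTT/glycerol buffer. Each pool held DNA-barcoded human transcription factors, expressed in yeast as GST fusions and captured on glutathione beads, plus a tag-only sample. Binding signal is a hexamer's read frequency for a factor divided by its frequency in the tag-only sample.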

ETV5 = ETV5 (Homo sapiens, UniProt P41161 1-510); details: protein: recombinant; tags: N-terminal GST; dsDNA, one strand shown
Summary of the method: as §1

HSF1 = HSF1 (Homo sapiens, UniProt Q00613 1-529); details: protein: recombinant; tags: N-terminal GST; chain copies: 3; dsDNA, one strand shown
Summary of the method: as §1

SPIC = target: T2, SPIC (Homo sapiens, UniProt Q8N5J4 1-248); details: protein: recombinant; tags: N-terminal GST; dsDNA, one strand shown
T2 sequence: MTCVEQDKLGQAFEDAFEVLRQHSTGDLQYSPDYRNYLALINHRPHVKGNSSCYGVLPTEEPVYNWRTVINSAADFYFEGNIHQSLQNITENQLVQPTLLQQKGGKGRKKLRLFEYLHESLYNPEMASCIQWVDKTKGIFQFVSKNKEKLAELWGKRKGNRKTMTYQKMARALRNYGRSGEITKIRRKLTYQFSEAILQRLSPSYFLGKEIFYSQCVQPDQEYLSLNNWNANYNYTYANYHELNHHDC
Summary of the method: as §1

ELF4 = ELF4 (Homo sapiens, UniProt Q99607 1-663); details: protein: recombinant; tags: N-terminal GST; dsDNA, one strand shown
Summary of the method: as §1

ELK4 = target: T3, ELK4 (Homo sapiens, UniProt P28324-2 1-405); details: protein: recombinant; tags: N-terminal GST; dsDNA, one strand shown
T3 sequence: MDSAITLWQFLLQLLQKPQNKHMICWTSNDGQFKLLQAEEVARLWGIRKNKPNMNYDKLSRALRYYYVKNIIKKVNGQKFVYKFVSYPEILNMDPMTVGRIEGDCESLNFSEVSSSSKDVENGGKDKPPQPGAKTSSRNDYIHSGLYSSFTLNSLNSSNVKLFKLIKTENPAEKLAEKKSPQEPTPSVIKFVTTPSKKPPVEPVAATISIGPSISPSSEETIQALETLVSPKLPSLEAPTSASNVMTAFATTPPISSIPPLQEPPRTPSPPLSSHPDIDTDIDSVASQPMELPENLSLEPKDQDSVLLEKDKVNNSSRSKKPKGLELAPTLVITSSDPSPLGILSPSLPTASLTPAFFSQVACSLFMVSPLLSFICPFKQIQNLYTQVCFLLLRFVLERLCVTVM
Summary of the method: as §1

ETV2 = target: T4, ETV2 (Homo sapiens, UniProt O00321 1-342); details: protein: recombinant; tags: N-terminal GST; dsDNA, one strand shown
T4 sequence: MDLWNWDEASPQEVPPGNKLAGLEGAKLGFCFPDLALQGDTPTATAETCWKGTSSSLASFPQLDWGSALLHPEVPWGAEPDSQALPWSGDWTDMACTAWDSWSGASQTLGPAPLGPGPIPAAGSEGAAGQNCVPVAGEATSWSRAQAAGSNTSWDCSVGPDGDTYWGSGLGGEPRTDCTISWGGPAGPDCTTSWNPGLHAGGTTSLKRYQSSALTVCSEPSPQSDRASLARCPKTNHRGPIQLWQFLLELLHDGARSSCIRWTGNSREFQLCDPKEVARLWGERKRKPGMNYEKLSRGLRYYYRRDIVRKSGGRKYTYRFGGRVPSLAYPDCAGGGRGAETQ
Summary of the method: as §1

ELF3 = target: T5, ELF3 (Homo sapiens, UniProt P78545 1-371); details: protein: recombinant; tags: N-terminal GST; dsDNA, one strand shown
T5 sequence: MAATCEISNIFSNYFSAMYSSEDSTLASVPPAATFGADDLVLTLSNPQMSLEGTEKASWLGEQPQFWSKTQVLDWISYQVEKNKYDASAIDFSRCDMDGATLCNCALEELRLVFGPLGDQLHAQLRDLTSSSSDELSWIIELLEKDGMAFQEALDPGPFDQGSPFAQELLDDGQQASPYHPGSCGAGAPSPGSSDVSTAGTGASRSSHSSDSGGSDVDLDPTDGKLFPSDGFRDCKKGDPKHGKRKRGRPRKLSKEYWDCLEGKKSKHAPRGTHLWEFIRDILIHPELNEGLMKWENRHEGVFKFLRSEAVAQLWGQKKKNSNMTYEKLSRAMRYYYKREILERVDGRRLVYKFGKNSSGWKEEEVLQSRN
Summary of the method: as §1

CRX = CRX (Homo sapiens, UniProt O43186 1-299); details: protein: recombinant; tags: N-terminal GST; dsDNA, one strand shown
Summary of the method: as §1

ETV1 = ETV1 (Homo sapiens, UniProt P50549 1-477); details: protein: recombinant; tags: N-terminal GST; dsDNA, one strand shown
Summary of the method: as §1

ETV5, sequence (P41161 whole entry): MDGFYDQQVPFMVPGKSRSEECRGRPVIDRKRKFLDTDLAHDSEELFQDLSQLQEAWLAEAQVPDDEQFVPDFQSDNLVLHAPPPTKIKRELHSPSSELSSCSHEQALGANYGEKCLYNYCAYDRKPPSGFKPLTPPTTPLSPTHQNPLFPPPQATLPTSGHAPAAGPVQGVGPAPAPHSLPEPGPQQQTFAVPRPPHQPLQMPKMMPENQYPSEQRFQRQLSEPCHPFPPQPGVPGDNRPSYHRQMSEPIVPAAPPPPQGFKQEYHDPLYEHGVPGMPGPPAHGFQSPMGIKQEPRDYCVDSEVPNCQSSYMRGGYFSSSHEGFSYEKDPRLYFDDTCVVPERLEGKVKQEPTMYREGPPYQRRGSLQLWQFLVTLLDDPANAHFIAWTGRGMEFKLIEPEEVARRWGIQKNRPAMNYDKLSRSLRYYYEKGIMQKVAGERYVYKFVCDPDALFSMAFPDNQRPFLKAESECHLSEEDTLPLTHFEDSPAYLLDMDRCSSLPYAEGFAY
ETV1, sequence (P50549 whole entry): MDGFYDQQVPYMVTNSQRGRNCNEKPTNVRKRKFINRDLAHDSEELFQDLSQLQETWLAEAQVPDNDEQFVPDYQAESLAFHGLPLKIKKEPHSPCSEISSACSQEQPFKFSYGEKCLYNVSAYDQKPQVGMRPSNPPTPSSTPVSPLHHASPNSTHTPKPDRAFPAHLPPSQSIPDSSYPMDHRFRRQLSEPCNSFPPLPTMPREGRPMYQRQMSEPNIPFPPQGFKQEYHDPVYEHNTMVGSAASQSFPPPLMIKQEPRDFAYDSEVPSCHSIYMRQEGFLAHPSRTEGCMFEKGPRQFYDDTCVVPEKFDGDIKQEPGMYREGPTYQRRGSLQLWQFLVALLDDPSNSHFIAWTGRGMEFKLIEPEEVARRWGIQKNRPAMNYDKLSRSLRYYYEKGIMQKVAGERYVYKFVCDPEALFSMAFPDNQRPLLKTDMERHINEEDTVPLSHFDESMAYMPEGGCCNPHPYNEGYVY
ELF4, sequence (Q99607 whole entry): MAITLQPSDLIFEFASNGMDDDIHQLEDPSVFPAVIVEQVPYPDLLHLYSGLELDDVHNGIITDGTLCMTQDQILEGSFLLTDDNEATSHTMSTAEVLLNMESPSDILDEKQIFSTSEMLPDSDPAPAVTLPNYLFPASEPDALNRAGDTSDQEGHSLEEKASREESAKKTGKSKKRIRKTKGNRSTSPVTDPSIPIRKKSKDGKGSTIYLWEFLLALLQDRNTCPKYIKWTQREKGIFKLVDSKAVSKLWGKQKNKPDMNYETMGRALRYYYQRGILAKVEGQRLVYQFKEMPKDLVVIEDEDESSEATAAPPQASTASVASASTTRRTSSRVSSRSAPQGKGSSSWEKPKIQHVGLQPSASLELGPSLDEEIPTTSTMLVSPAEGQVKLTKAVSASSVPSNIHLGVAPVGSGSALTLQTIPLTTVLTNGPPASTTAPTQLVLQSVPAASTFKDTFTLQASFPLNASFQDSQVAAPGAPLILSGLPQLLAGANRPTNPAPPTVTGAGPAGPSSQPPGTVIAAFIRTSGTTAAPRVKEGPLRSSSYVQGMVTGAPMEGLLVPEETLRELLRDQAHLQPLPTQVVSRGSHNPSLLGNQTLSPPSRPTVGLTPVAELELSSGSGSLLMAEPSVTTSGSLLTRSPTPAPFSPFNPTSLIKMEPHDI
CRX, sequence (O43186 whole entry): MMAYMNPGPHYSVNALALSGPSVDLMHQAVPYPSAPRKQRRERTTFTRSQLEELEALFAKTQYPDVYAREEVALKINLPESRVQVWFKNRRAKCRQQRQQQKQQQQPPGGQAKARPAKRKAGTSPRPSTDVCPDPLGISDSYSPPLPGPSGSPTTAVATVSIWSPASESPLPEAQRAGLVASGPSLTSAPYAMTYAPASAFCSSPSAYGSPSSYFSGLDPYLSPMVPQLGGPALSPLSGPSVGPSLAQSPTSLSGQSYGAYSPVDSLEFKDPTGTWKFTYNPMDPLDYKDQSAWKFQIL
HSF1, sequence (Q00613 whole entry): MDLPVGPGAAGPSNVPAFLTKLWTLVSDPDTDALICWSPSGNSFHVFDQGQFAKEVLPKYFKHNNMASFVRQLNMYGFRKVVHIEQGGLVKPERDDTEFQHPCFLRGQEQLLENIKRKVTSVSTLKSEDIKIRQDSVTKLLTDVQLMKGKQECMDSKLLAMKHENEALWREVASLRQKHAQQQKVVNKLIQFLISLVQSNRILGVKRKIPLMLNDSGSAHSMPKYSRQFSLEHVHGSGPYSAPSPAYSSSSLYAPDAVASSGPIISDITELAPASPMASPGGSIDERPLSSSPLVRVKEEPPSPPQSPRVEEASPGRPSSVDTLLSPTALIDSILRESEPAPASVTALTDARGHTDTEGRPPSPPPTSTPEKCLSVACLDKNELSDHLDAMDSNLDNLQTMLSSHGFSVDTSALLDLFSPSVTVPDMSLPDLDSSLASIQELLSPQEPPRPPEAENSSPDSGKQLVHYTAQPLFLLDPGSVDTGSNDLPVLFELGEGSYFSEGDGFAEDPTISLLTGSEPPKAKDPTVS

| Sequence | binding signal (FEV) | binding signal (ETV5) | binding signal (HSF1) | binding signal (SPIC) | binding signal (ELF4) | binding signal (ELK4) | binding signal (ETV2) | binding signal (ELF3) | binding signal (CRX) | binding signal (ETV1) |
| --- | --- | --- | --- | --- | --- | --- | --- | --- | --- | --- |
| ACGTCC | 1.81 fold enrichment (6-mer frequency, TF over GST control) | 1.65 fold enrichment (6-mer frequency, TF over GST control) | 1.07 fold enrichment (6-mer frequency, TF over GST control) | 1.59 fold enrichment (6-mer frequency, TF over GST control) | 1.54 fold enrichment (6-mer frequency, TF over GST control) | 1.46 fold enrichment (6-mer frequency, TF over GST control) | 1.39 fold enrichment (6-mer frequency, TF over GST control) | 1.39 fold enrichment (6-mer frequency, TF over GST control) | 1.01 fold enrichment (6-mer frequency, TF over GST control) | 1.63 fold enrichment (6-mer frequency, TF over GST control) |
| TCTTCG | 1.49 fold enrichment (6-mer frequency, TF over GST control) | 1.51 fold enrichment (6-mer frequency, TF over GST control) | 1.97 fold enrichment (6-mer frequency, TF over GST control) | 1.38 fold enrichment (6-mer frequency, TF over GST control) | 1.49 fold enrichment (6-mer frequency, TF over GST control) | 1.45 fold enrichment (6-mer frequency, TF over GST control) | 1.5 fold enrichment (6-mer frequency, TF over GST control) | 1.47 fold enrichment (6-mer frequency, TF over GST control) | 1.61 fold enrichment (6-mer frequency, TF over GST control) | 1.47 fold enrichment (6-mer frequency, TF over GST control) |
| AGCTCC | 1.26 fold enrichment (6-mer frequency, TF over GST control) | 1.29 fold enrichment (6-mer frequency, TF over GST control) | 1.22 fold enrichment (6-mer frequency, TF over GST control) | 1.26 fold enrichment (6-mer frequency, TF over GST control) | 1.43 fold enrichment (6-mer frequency, TF over GST control) | 1.16 fold enrichment (6-mer frequency, TF over GST control) | 1.35 fold enrichment (6-mer frequency, TF over GST control) | 1.33 fold enrichment (6-mer frequency, TF over GST control) | 1.3 fold enrichment (6-mer frequency, TF over GST control) | 1.29 fold enrichment (6-mer frequency, TF over GST control) |
| CTACGA | 1.34 fold enrichment (6-mer frequency, TF over GST control) | 1.2 fold enrichment (6-mer frequency, TF over GST control) | 1.25 fold enrichment (6-mer frequency, TF over GST control) | 1.17 fold enrichment (6-mer frequency, TF over GST control) | 1.24 fold enrichment (6-mer frequency, TF over GST control) | 1.22 fold enrichment (6-mer frequency, TF over GST control) | 1.47 fold enrichment (6-mer frequency, TF over GST control) | 1.5 fold enrichment (6-mer frequency, TF over GST control) | 1.21 fold enrichment (6-mer frequency, TF over GST control) | 1.19 fold enrichment (6-mer frequency, TF over GST control) |
| ATGGCC | 1.45 fold enrichment (6-mer frequency, TF over GST control) | 1.42 fold enrichment (6-mer frequency, TF over GST control) | 1.23 fold enrichment (6-mer frequency, TF over GST control) | 1.52 fold enrichment (6-mer frequency, TF over GST control) | 1.44 fold enrichment (6-mer frequency, TF over GST control) | 1.48 fold enrichment (6-mer frequency, TF over GST control) | 1.41 fold enrichment (6-mer frequency, TF over GST control) | 1.5 fold enrichment (6-mer frequency, TF over GST control) | 1.08 fold enrichment (6-mer frequency, TF over GST control) | 1.38 fold enrichment (6-mer frequency, TF over GST control) |
| TACCAT | 1.14 fold enrichment (6-mer frequency, TF over GST control) | 1.13 fold enrichment (6-mer frequency, TF over GST control) | 1.14 fold enrichment (6-mer frequency, TF over GST control) | 1.11 fold enrichment (6-mer frequency, TF over GST control) | 1.22 fold enrichment (6-mer frequency, TF over GST control) | 1.27 fold enrichment (6-mer frequency, TF over GST control) | 1.15 fold enrichment (6-mer frequency, TF over GST control) | 1.16 fold enrichment (6-mer frequency, TF over GST control) | 1.23 fold enrichment (6-mer frequency, TF over GST control) | 1.2 fold enrichment (6-mer frequency, TF over GST control) |
| TTTCAC | 1.37 fold enrichment (6-mer frequency, TF over GST control) | 1.37 fold enrichment (6-mer frequency, TF over GST control) | 1.23 fold enrichment (6-mer frequency, TF over GST control) | 1.17 fold enrichment (6-mer frequency, TF over GST control) | 1.43 fold enrichment (6-mer frequency, TF over GST control) | 1.52 fold enrichment (6-mer frequency, TF over GST control) | 1.35 fold enrichment (6-mer frequency, TF over GST control) | 1.26 fold enrichment (6-mer frequency, TF over GST control) | 1.14 fold enrichment (6-mer frequency, TF over GST control) | 1.42 fold enrichment (6-mer frequency, TF over GST control) |
